Assay results from PubChem BioAssay (NCATS).
Records with an inconclusive call do not appear. Active and inactive are the calls of the source. Calls come from the whole dose curve; as a rule, active = well fitted inhibition curve with a large enough effect; inconclusive = small, poorly fitted or top-dose-only effect; inactive = flat fitted curve, though single readings scatter.

What was measured:
Assay in all cases: qHTS profiling for inhibitors of Plasmodium falciparum proliferation (AID 504749); note: nearly all actives have a fitted effect of over 60% in size
Conditions in all cases: P. falciparum in erythrocytes, SYBR Green DNA, 72 h; series mostly up to 28.7 µM
CP315 = system: CP315
Summary of the method: (§1)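 Parasite proliferation within erythrocytes, 72 h exposure. Endpoint: SYBR Green I fluorescence after overnight lysis at room temperature. Controls: 0.29 uM artemisinin, DMSO.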

CP325 = system: CP325
Summary of the method: as §1

CP329 = system: CP329
Summary of the method: as §1

DFO2036 = system: DFO2036
Summary of the method: as §1

DIV14 = system: DIV14
Summary of the method: as §1

DIV17 = system: DIV17
Summary of the method: as §1

DIV30 = system: DIV30
Summary of the method: as §1

FAB9 = system: FAB9
Summary of the method: as §1

GB4 = system: GB4
Summary of the method: as §1

HB3 = system: HB3
Summary of the method: as §1

ICS = system: ICS
Summary of the method: as §1

JCK = system: JCK
Summary of the method: as §1

N140 = system: N140
Summary of the method: as §1

P93_24 = system: P93_24
Summary of the method: as §1

P94_40 = system: P94_40
Summary of the method: as §1

PAD = system: PAD
Summary of the method: as §1

PC15 = system: PC15
Summary of the method: as §1

PC26 = system: PC26
Summary of the method: as §1

PC49 = system: PC49
Summary of the method: as §1

SC27B = system: SC27B
Summary of the method: as §1

Measured: Potency

C[N+]1(C)C2CC[C@H]1CC(OC(=O)[C@@H](CO)c1ccccc1)C2 (stereo not given in full)
inactive: all assays above
